In the library only some 2.7% were active in any assay of this set; here they are far more common.
SKN-1 block – suppressors of acrylamide-induced Pgst-4::GFP reporter in worms, primary screen, SKN-1 inhibitor project, whole organism, uHTS, GFP/RFP fluorescence ratio, strain VP596 | 360,000 tested, 0.49% active | inhibition, % at 21.8 µM | AID 624304, 2012 | C. elegans VP596 Pgst-4::GFP/RFP ratio, 24 h;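 active means interference check ratio from 0.5 to 1.5 plus GFP to RFP signal ratio inhibition reaching or exceeding a fixed threshold, cut at about 30% in these data, passing the limit was not always enough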
F508del corr – F508del CFTR correction, initial screen, CFBE line, single point; CFBE cells, YFP halide quenching; stimulated with forskolin plus potentiator P3; % fluorescence drop versus neutral controls; 350,000 tested, 0.36% active; activity (quench increase), % at 7.58 µM;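 active means mean added fluorescence quench of at least 8% versus neutral control, with both replicates also reaching 8%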;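 further: cells transiently co-express mutant CFTR-F508del with the halide-sensitive YFP; corrector assay measuring rescue of mutant channel to the surface after 24 h compound exposure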
ATG4B inh – ATG4B protease inhibitors, primary screen, biochemical, fluorescence, uHTS; inhibition, % at 8.33 µM; AID 504462, 2011; Cysteine protease ATG4B (Homo sapiens), Q9Y4P1; ATG4B cleavage of LC3-PLA2, NBD-HPC fluorescence, 1 h; 340,000 tested, 0.51% active; in the data active means inhibition above about 40%
Target sequence (Q9Y4P1 whole entry, looked up): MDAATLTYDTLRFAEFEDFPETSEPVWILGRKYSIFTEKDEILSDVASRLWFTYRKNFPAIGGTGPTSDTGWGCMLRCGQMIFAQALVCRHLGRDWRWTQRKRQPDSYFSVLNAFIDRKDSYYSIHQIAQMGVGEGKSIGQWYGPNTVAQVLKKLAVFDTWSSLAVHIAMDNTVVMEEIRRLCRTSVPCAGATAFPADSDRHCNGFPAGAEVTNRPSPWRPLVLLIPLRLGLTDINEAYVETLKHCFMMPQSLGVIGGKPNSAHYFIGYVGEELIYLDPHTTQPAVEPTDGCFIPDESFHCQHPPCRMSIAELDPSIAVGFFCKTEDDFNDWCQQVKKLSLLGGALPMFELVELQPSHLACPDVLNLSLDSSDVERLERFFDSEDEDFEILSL
MPTP block – mitochondrial permeability transition pore inhibitors, primary screen, biochemical, isolated mouse mitochondria, absorbance; AID 602449, 2012; inhibition, % at 10 µM; 360,000 tested, 1.4% active; Ca2+ swelling absorbance, 30 min;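 active means inhibition of 50% or more, scaled per plate between neutral and stimulator controls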;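 further: 0% = DMSO wells given calcium and 100% = 1 mM EGTA wells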
CendR NRP1 mod – modulators of CendR peptide binding to NRP-1, primary screen, biochemical, fluorescence polarization, uHTS; Neuropilin-1 (Homo sapiens), O14786; FAM-RPARPAR peptide binding to NRP-1; inhibition, % at 25 µM; 360,000 tested, 0.85% active; AID 602438, 2012;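 active means inhibition or corrected inhibition above about 18%, plus a signal ratio from 0.5 to 1.5, limit read from the data, passing the limit was not always enough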
The depositor's hits bear a star; / = no result given.

SMILES | SKN-1 block | F508del corr | ATG4B inh | MPTP block | CendR NRP1 mod
COc1ccc(N=Nc2ccc3ccccc3c2)c(O)c1 | 32.6* | -0.1 | -1.2 | 2.1 | -19.9
Cn1c(N)c(C(=O)COC(=O)C2(c3ccccc3F)CCCC2)c(=O)n(C)c1=O | 7.6 | / | -11.0 | 2.1 | 32.0*
CCOC1=C2[C@@H](CN(S(=O)(=O)c3ccc(C)cc3)[C@H]2c2ccc(Cl)cc2)[C@H]2C(=O)N(c3ccccc3)C(=O)[C@H]2C1 | 15.4 | 11.1* | / | 1.5 | 9.7
Clc1ccc(Nc2ccc(-n3ccnc3)nn2)cc1Cl | 37.0* | / | -3.5 | -5.3 | 1.1
CCOCC(=O)Nc1cccc(Br)c1 | 37.1* | / | 7.0 | 3.3 | 2.7
CCCNC(=O)N1CC2(C1)[C@H](c1ccccc1)[C@H](CO)N2Cc1cccc(F)c1 | / | 1.6 | / | / | /
O=[N+]([O-])c1ccc(COc2ccc(CN3CCOCC3)cc2)cc1 | 31.6 | -0.9 | 2.8 | -1.1 | -6.9
CCOc1ccc(C(=O)NCC(=O)NCCSc2ccc(Br)cc2)cc1OCC | 3.2 | -1.3 | -13.1 | 0.7 | 23.3*
CC(/C=C1\SC(=S)N(CCCC(=O)Nc2ccc(C(=O)O)c(O)c2)C1=O)=C\c1ccccc1 | / | / | 41.1* | / | /
CN(C)c1ccc(-c2nnc(-c3cccs3)o2)cc1 | 8.4 | -0.2 | -1.2 | -0.2 | 15.6
O=C(O)c1ccccc1C(=O)Nc1ccc(Br)c(C(F)(F)F)c1 | -1.0 | -1.2 | -4.9 | 5.7 | 4.1
FCCCOc1ccc(-c2nccc(-c3ccccn3)n2)cc1 | 65.6* | -1.3 | -10.5 | -0.5 | 20.8*
CN(CC/C=C1/c2ccccc2CSc2ccccc21)CCCO | 4.4 | -3.2 | 16.6 | -1.0 | -5.2
COC(=O)c1cc(NC(=O)Cc2coc3cc(OC)ccc23)cc(C(=O)OC)c1 | 15.9 | / | -14.2 | 0.8 | -10.6
CCN(CC)S(=O)(=O)c1ccc(C(=O)OCC(=O)c2ccc3c(c2)NC(=O)CO3)cc1 | 5.5 | -2.5 | -6.8 | 2.3 | -5.2
CCn1c(COc2ccccc2C)nnc1SCC(=O)N1CCN(c2ccccc2)CC1 | 6.8 | / | 1.4 | -0.3 | 5.7
CC(=O)Nc1cc(F)c2c(c1F)Cc1cc(F)ccc1-2 | 10.4 | 2.0 | -8.7 | 0.2 | 24.5*
Fc1ccccc1CSc1ccc(-c2ccco2)nn1 | 38.6* | -2.9 | 2.0 | 9.7 | 1.5
Cc1cccc(C)c1OCCN1CCCC1 | 4.4 | 2.6 | -2.4 | -0.4 | 27.6*
O=[N+]([O-])c1ccc(N2CCc3ccccc3C2)cc1 | 44.5* | -7.0 | 7.2 | 0.3 | 5.1
CCCc1c(C(=O)Nc2ccc(F)cc2F)cnn1-c1ccccc1 | -4.1 | -0.3 | -3.2 | 1.6 | -7.0
COc1nnc(-c2ccc(C(=O)N3C[C@@H]4C[C@H](C3)c3cccc(=O)n3C4)cc2)c2ccccc12 | -12.2 | / | -12.9 | 1.9 | 19.2*
CN(C)/N=C/C=C1\CCC/C(=C/c2cccs2)C1=O | 17.6 | -3.3 | 5.6 | 2.8 | -41.9
C[C@@H]1CCCCO[C@H](CN(C)C(=O)Cc2ccccc2)[C@H](C)CN([C@@H](C)CO)C(=O)c2cc(NS(=O)(=O)c3cn(C)cn3)ccc2O1 | / | 2.8 | / | / | /
O=C(C[C@H]1CC[C@@H](NC(=O)C2CCOCC2)[C@H](CO)O1)Nc1ccccc1 | / | -2.2 | / | / | /
SMILES | SKN-1 block | F508del corr | ATG4B inh | MPTP block | CendR NRP1 mod
CC(=O)Nc1nc(N)n(-c2ccccc2)n1 | -4.2 | / | -11.1 | -1.3 | 7.0
C[C@@H]1CN([C@H](C)CO)C(=O)c2cc(NC(=O)Nc3ccc(F)cc3)ccc2O[C@@H](C)CCCCO[C@@H]1CN(C)S(=O)(=O)c1cccs1 | / | -3.1 | / | / | /
Clc1cccc(-c2ccc(C=Nc3ccc(N4CCOCC4)cc3)o2)c1Cl | 1.6 | 13.7* | 9.1 | 0.6 | -2.5
O=C(NCc1ccccc1F)[C@H]1N[C@H]2c3ccc(-c4ccccc4F)c(=O)n3C[C@H]2[C@@H]1CO | / | -3.4 | / | / | /
C[C@@H]1CN([C@@H](C)CO)C(=O)c2cc(-c3cccc(C#N)c3)cnc2O[C@H]1CN(C)C(=O)c1cnccn1 | / | 0.2 | / | / | /
CCOc1ccc(S(=O)(=O)Nc2ccc(C(=O)NCC(C)(C)N3CCOCC3)cc2)cc1 | 2.6 | 1.2 | 0.7 | -1.9 | 21.4*
CCn1c2ccccc2c2cc(NC(=O)CSc3nnc(-c4ccc(OC)c(OC)c4)n3N)ccc21 | 36.4* | / | -5.7 | -0.2 | 10.0
COc1ccc(S(=O)(=O)N[C@@H]2CC[C@@H](CC(=O)NCCc3ccncc3)O[C@@H]2CO)cc1 | / | -0.5 | / | / | /
CC(C)Oc1cc(NC(=O)CS(=O)CC(=O)Nc2cccc(C(F)(F)F)c2)c(Cl)cc1Cl (stereo not drawn) | 13.5 | 1.3 | -20.0 | 15.6 | -0.4
CC(C)[C@H]1COCCS(=O)(=O)N1Cc1cccc(Cl)c1 | -0.4 | -0.3 | 0.9 | -0.2 | 26.6*
CN(Cc1ccco1)c1ncnc2ccc(-c3ccc4c(ccn4C)c3)cc12 | 2.0 | 14.3* | -6.2 | 0.9 | 5.3
CN(C)CCCNC(=O)C[C@@H]1CC[C@@H]2[C@H](COc3ccc(NC(=O)NC4CCCC4)cc3C(=O)N2C)O1 | / | -0.3 | / | / | /
CC1(C)Cc2nc3sc4c(SCC(=O)NCc5ccco5)ncnc4c3cc2CO1 | 32.3 | / | 5.6 | -0.3 | -22.7
CCOC(=O)c1c(C)[nH]c(C(=O)N/N=C/c2ccc(OC)c(OC)c2)c1C | 8.8 | 9.8* | -12.7 | -2.7 | 7.9
O=C(O)C1=C2C(=O)Nc3cccc(c32)C2(C1)C(=O)Nc1ccccc12 (stereo not drawn) | 35.7* | 0.7 | / | 1.3 | -34.8
COc1cccc(-n2nnc3c(=O)n(CC(=O)OCc4ccccc4)cnc32)c1 | -5.5 | / | -8.3 | 0.0 | 26.0*
CCCCC1=CC2=CC(=O)C(C)(OC(=O)CC)C(=O)C2=CN1Cc1ccco1 (stereo not drawn) | 8.3 | / | -4.8 | -1.4 | 10.0
O=C(c1ccc(S(=O)(=O)Nc2ccccc2Cl)cc1)N1CCOCC1 | 11.4 | -4.6 | -2.9 | -1.6 | 26.5*
